Assay outcomes from PubChem.
In the library only some 8% were active in any assay of this set; here they are far more common.
Lassa entry – blocks Lassa virus binding or cell entry; AID 720533; hit rate 4.1% among 18,000; Lassa virus pseudotyped entry inhibition, cell-based qHTS; Potency, µM (top dose mostly 49.2 µM), usual class: inhibitors
MARV entry inh – inhibitors of Marburg virus binding or entry into cells; Marburg virus pseudotype entry/binding inhibition, cell-based; Potency, µM (highest dose often 49.2 µM), actives largely listed as inhibitors; hit rate 6.5% among 18,000
Large screens that a line does not name were inactive; ! = not active in a repeat. The call rests on the fitted dose curve; tested in HEK293 cells.

COc1ccc(CCN(C)CCCOc2ccc(S(=O)(=O)c3[nH]c4ccccc4c3C(C)C)cc2)cc1OC	Lassa entry 14µM, MARV entry inh 4µM
C[C@H]1N[S+](=O)([O-])c2cccc(Cl)c2O[C@H]1c1ccccc1	none
C=C[C@@H](O)C[C@H]1C=C[C@@H]2C[C@H](C=C)OP(=O)(O1)O2	none
O=C1[C@@H]2[C@H]3[C@H](O)[C@H](O)CC(=NOC[C@@H](O)COCc4ccco4)[C@@H]3CC[C@H]2C(=O)N1Cc1ccccc1	none
COC(=O)/C=C/C(=O)N[C@@H]1CC[C@@]2(O)[C@H]3Cc4ccc(O)c5c4[C@@]2(CCN3CC2CC2)[C@H]1O5	Lassa entry 28µM, MARV entry inh 10µM
C[C@@H]1CCCN1[C@@H]1C[S+](=O)([O-])N[C@@H]1COCc1ccccc1	none
Cc1cc2c(c(=O)o1)[C@H]1O[C@](CCCCN3C(=O)c4ccccc4C3=O)(Cc3cc(C#N)ccc31)O2	none
COC(=O)N[C@@H](C=Cc1ccccc1)[C@@H](C)[N+](=O)[O-]	none
CC1(C)CC(=O)C2=C(C1)O[C@@]1(CCCCN3C(=O)c4ccccc4C3=O)Cc3cc(C#N)ccc3[C@H]2O1	MARV entry inh inconclusive
CN1[C@@H](C[C@@H](O)c2ccccc2)CCC[C@@H]1C[C@H](O)c1ccccc1	MARV entry inh inconclusive
Cn1cc(CNC2CCN(c3cccc(NC(=O)c4cccnc4)c3)CC2)cn1	none
CNc1ccc2oc(C[C@H]3O[C@]4(CC[C@H]3C)O[C@H]([C@H](C)C(=O)c3ccc[nH]3)[C@H](C)C[C@H]4C)nc2c1C(=O)O	Lassa entry 3.5µM, MARV entry inh 4.5µM
CCN1C(=O)[C@@H]2[C@H]3[C@H](O)[C@H](O)CC(=NO[C@H](C)c4cn([C@@H]5COC[C@@H]5O)nn4)[C@@H]3CC[C@H]2C1=O	none
CN1CCC(Nc2ncc3ncnc(Nc4ccc(F)c(Cl)c4)c3n2)CC1	MARV entry inh 10µM
COc1ccccc1N1CCN(CCCCN2C(=O)CCC2=O)CC1	none
O=C(O)C1=CCCN(CCOC(c2ccc(C(F)(F)F)cc2)c2ccc(C(F)(F)F)cc2)C1	none
CCN(CC)CC1CCN(c2ncc3ncnc(Nc4ccc(F)c(Cl)c4)c3n2)CC1	Lassa entry inconclusive, MARV entry inh 3.5µM
CC(C)C1C(=O)N(Cc2cn(CC3CCCCC3)nn2)CCS(=O)(=O)N1Cc1ccc(-c2ccc(Cl)nc2)cc1 (configuration not stated)	MARV entry inh inconclusive
COC(=O)CC=C[C@H](C)[C@H](Cc1ccccc1Br)OC	none
CC(C)C(=O)N[C@H]1CCCN1C(=O)C=Cc1ccccc1	none
CC1=C[C@@H](COCc2ccccc2)O[C@@]2(C1)C(=O)Nc1cccc(Br)c12	none
O=c1c(O)c(-c2ccc(O)c(O)c2)oc2c(O)c(O)cc(O)c12	MARV entry inh inconclusive
COc1ccc([C@H]2C[C@H](n3cc(C4CC4)nn3)[C@@H](O)CN2C(=O)c2cccs2)cc1	none
COC(=O)C1=C(C#N)NC(C)=C(C(=O)OC(C)C)C1c1cccc([N+](=O)[O-])c1 (configuration not stated)	MARV entry inh inconclusive
C=CCN1C(=O)[C@]2(O[C@H](C)CC3=CCCC32)c2c(Br)cccc21 (some centres not stated)	none
COc1ccc(CCN(C)CCCC(C#N)(c2cc(OC)c(OC)c(OC)c2)C(C)C)cc1OC (configuration not stated)	MARV entry inh 31.6µM
C[C@@H]1O[C@H](O[C@@H]2[C@H](C)O[C@H](O[C@@H]3[C@H](C)O[C@H](O[C@H]4CC[C@]5(C)[C@@H](CC[C@@H]6[C@H]5C[C@@H](O)[C@]5(C)[C@@H](C7=CC(=O)OC7)CC[C@]65O)C4)C[C@@H]3O)C[C@@H]2O)C[C@H](O)[C@@H]1O	Lassa entry 0.13µM, MARV entry inh 0.89µM
CN(C)CCC=C1c2ccccc2C(C)(C)c2ccccc21	Lassa entry 18µM, MARV entry inh 4.5µM
O=S1(=O)CC(N2CCN(CCO)CC2)CN1CCc1ccccc1 (configuration not stated)	none
CN(C)c1nc(NC2CCC(NC(=O)c3ccc(F)c(F)c3)CC2)nc2ccccc12 (configuration not stated)	Lassa entry 16µM, MARV entry inh 2.8µM
COCC=CC1=CC2=CC(=O)C(C)(OC(=O)c3cnc4ccccc4n3)C(=O)C2=CN1CC(C)C (configuration not stated)	none
C#CC1(O)C(OC)=CC2C(=O)C1C(c1ccccc1)C2C (configuration not stated)	none (no result: Lassa entry)
Oc1cc(Cl)ccc1Oc1ccc(Cl)cc1Cl	Lassa entry 25µM!, MARV entry inh 35µM!
CCCCN1CC(COCc2ccccc2)Oc2cccc(Oc3ccc(C)cc3)c2S1(=O)=O (configuration not stated)	none (no result: Lassa entry)
OC[C@H]1O[C@@H](n2cnc3c(NCc4ccccc4)ncnc32)[C@H](O)[C@@H]1O	Lassa entry inconclusive, MARV entry inh 28.2µM
Cc1cc2c(c(=O)n1Cc1ccccc1)[C@H]1O[C@](CCCCN3C(=O)c4ccccc4C3=O)(Cc3c1ccc1ccccc31)O2	none
CSC[C@H]1CN(C2CCCCC2)C(=O)[C@H]1CC(=O)Nc1ccccc1	none
C[C@H]1C[C@H](C)C(=O)[C@@H]([C@H](O)CC2CC(=O)NC(=O)C2)C1	Lassa entry 3.2µM, MARV entry inh inconclusive
CN(C)CCC=C1c2ccccc2C=Cc2ccccc21	Lassa entry 32µM!, MARV entry inh 11µM
C#CCCCON=C1C[C@@H](O)[C@@H](O)[C@@H]2[C@H]3C(=O)N(C(C)(C)C)C(=O)[C@@H]3CC[C@H]12	none
CCCNC(=O)OC[C@H]1O[C@H](CCON=C(C)CCN2CCCc3nc(C)c(C)cc32)C=C[C@H]1Oc1ccc(OC)cc1	MARV entry inh inconclusive
NC(=O)c1ncn(C2OC(CO)C(O)C2O)c1N (configuration not stated)	none
CCCCCCCCCCCC1=C(O)C(=O)C=C(O)C1=O	Lassa entry 28µM!
O=c1oc2c(O)c(O)cc3c(=O)oc4c(O)c(O)cc1c4c23	MARV entry inh 1µM
CCCN1CCCC(c2ccc(Nc3nc(Nc4cc(F)ccc4C(N)=O)c4cc[nH]c4n3)c(OC)c2)C1 (configuration not stated)	Lassa entry inconclusive, MARV entry inh 7.9µM
COC(=O)c1ccc(CN2C(=O)[C@@]3(CC(C)=C[C@@H](COc4ccccc4)O3)c3ccccc32)cc1	none
O=C(NCC1CCC2(CCN(Cc3ccccc3O)CC2)O1)C1CCCO1 (configuration not stated)	none
C[C@H](CCC(=O)OCc1cn(CC(=O)c2ccc(O)cc2)nn1)[C@H]1CC[C@H]2[C@@H]3CC[C@@H]4C[C@H](O)CC[C@]4(C)[C@@H]3C[C@H](O)[C@]12C	none
CC(=O)OC1(c2ccccc2)CCN(CCc2ccccc2)CC1	MARV entry inh inconclusive
Fc1ccc(C(OCCN2CCN(CCCc3ccccc3)CC2)c2ccc(F)cc2)cc1	Lassa entry 14.1µM!, MARV entry inh 7.94µM
CC(=O)C1=CN(CCC=Cc2ccccc2)C(=O)NC1c1ccccc1 (configuration not stated)	MARV entry inh inconclusive
O=C(NC(NC(=S)Nc1ccc(F)c([N+](=O)[O-])c1)C(Cl)(Cl)Cl)C(c1ccccc1)c1ccccc1 (configuration not stated)	Lassa entry 11µM, MARV entry inh 11µM
C[C@H]1C[C@@H](C)O[C@@]2(C1)C(=O)N(Cc1ccc(F)cc1)c1ccccc12	none
Cc1ccc(S(=O)(=O)N[C@@H](Cc2ccccc2)C(=O)CCl)cc1	Lassa entry 35µM, MARV entry inh inconclusive
CC(C)[C@@H](OCc1ccccc1)[C@H](C)C=NO[C@H](C)c1cn([C@H](CO)Cc2ccccc2)nn1	none
c1ccc2c(c1)CCCC2C1=NCCN1 (configuration not stated)	none
O=C(NCC1(N2CCCCC2)CCCCC1)c1ccc(-n2cc(NC(=O)c3cccnc3)cn2)cc1	MARV entry inh 4µM
CCCCN(CCCC)CCCOC(=O)c1ccc(N)cc1	Lassa entry inconclusive, MARV entry inh 22µM!
CCn1c(-c2nonc2N)nc2c(C#CC(C)(C)O)ncc(OCC3CCCN3)c21 (configuration not stated)	MARV entry inh 1.25µM (no result: Lassa entry)
C=C[C@H]1C[C@H]2C=CCCOP(=O)(O2)O1	MARV entry inh inconclusive
CC1=C(\C=C/C(C)=C/C=C\C(C)=C\C(=O)O)C(C)(C)CCC1	MARV entry inh inconclusive
C=CCNP1(=O)O[C@H](C=C)C[C@H](C=C)O1 (some centres not stated)	none
NCCNS(=O)(=O)c1cccc2c(Cl)cccc12	Lassa entry inconclusive, MARV entry inh 10µM
